The values below come from PubChem BioAssay (NCATS).

Test [1] is described as follows: qHTS profiling of the MIPE4 collection as inhibitors of Plasmodium falciparum (DD2) proliferation (Rep 2) (AID 743346; call rule not given here). Conditions: P. falciparum Dd2 in erythrocytes, SYBR Green DNA, 72 h; at 28.5 µM unless noted. Summed up: (§1)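 Parasite DNA was quantified by SYBR Green I fluorescence (ex 485, em 535 nm) after overnight lysis in saponin/Triton buffer at room temperature. Cultures at 0.3% parasitemia and 2.5% hematocrit were first exposed to compound for 72 h at 37 C; signals were normalised to artemisinin (0.29 uM) and vehicle wells.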
A general note: qHTS replaces the single test concentration by a dilution series.

Test [2] can be described thus: qHTS profiling of the MIPE4 collection as inhibitors of Plasmodium falciparum (HB3) proliferation (AID 743347; call rule not given here;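 note: plate controls were DMSO vehicle wells for no effect and artemisinin wells for full effect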). Conditions: P. falciparum HB3 in erythrocytes, SYBR Green DNA, 72 h; at 28.5 µM unless noted. Summed up:
as §1

Test [3] in a line: High-throughput drug toxicity screening in the BPDCN cell line Gen2.2 (AID 1224824; call rule not given here;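 note: cells exposed to compounds for 48 h before reading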). Conditions: Gen2.2 BPDCN cells; at 45.8 µM (top of the series) unless noted. A digest of the protocol:
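CellTiter-Glo luminescence read after 48 h compound exposure at 37 C defines viability; percent activity set with DMSO as 100% and bortezomib (9.2 uM final) as 0%. 500 exponentially growing cells per well, RPMI plus 10% FBS.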

The nature of test [4]: High-throughput drug toxicity screening in the BPDCN cell line Cal-1 (AID 1224825; call rule not given here). Conditions: Cal-1 BPDCN cell viability, qHTS; at 45.8 µM (top of the series) unless noted. Summed up:
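Viability of the BPDCN line Cal-1 is measured as ATP-based luminescence (CellTiter-Glo) following 48 h incubation with compounds. Percent activity uses DMSO-treated wells as 100% and 9.2 uM bortezomib as 0%.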

Test [5] can be described thus: qHTS assay for measurement of the activity of small molecule inhibitors on Zika virus induced Caspase-3 activity in human iPSC derived neural progenitor cells (hNPCs) (AID 1224857). Note: % of control where 0% means no effect; nearly all actives have a fitted effect of over 65% in size. A digest of the protocol:
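Zika virus (2 FFU/cell) infection of human iPSC-derived NPCs, 6 h, following 1 h compound preincubation. Read-out: Caspase-Glo 3/7 luminescence.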

Test [6] in a line: qHTS assay for measurement of the activity of small molecule inhibitors on Zika virus induced Caspase-3 activity in human astrocytoma cells (AID 1224859).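 Note: plate controls were ZIKV-infected untreated cells for no effect and uninfected cells for full effect.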 A digest of the protocol: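 Caspase activation in ZIKV-infected SNB-19 cells (2 FFU/cell, 6 h) measured by Caspase-Glo 3/7 luminescence after 30 min RT; compound pre-incubated 1 h; normalised to uninfected and infected controls.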

Test [7] can be described thus: qHTS Screen of the MIPE 4.0 Collection Against Ewings Sarcoma (RDES) (AID 1259252). Note: nearly all actives have a fitted effect of over 35% in size. Note: potency is the fitted concentration of half-maximal effect. Summed up: (§2)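 Here, cells in 5% FBS RPMI were exposed for two days (48 h) to compound dilutions added four hours after plating. ATP-based CellTiter-Glo luminescence measured viability, normalized to vehicle and no-cell blanks.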
The nature of test [8]: qHTS Screen of the MIPE 4.0 Collection Against Ewings Sarcoma (TC71) (AID 1259253). Note: nearly all actives have a fitted effect of over 40% in size. Note: potency is the fitted concentration of half-maximal effect. A digest of the protocol: as §2
A short description of test [9]: qHTS Screen of the MIPE 4.0 Collection Against Ewings Sarcoma (EW8) (AID 1259255).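 For viability: 100% = DMSO-treated cells and 0% = medium-only wells without cells.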 Note: nearly all actives have a fitted effect of over 35% in size. Note: potency is the fitted concentration of half-maximal effect. Summed up: as §2
Test [10] is described as follows: qHTS Screen of the MIPE 4.0 Collection Against Ewings Sarcoma (TC32) (AID 1259256). Note: nearly all actives have a fitted effect of over 45% in size. Note: potency is the fitted concentration of half-maximal effect. Summed up:
as §2

Test [11] can be described thus: qHTS assay to identify small molecule inhibitors of chordoma cells - UCH-2 (AID 1259356). Note: % is set by controls: 0 for no effect and ±100 for the full control effect.
Test [12] can be described thus: P-glycoprotein substrates identified in KB-8-5-11 adenocarcinoma cell line, qHTS therapeutic library screen (AID 1346987). Note: nearly all actives have a fitted effect of over 65% in size. Note: potency is the fitted concentration of half-maximal effect. A digest of the protocol: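 Luminescence from CellTiter-Glo, read 5 min after addition, quantified survival of KB-8-5-11 (P-gp-overexpressing) cells exposed to compounds for 72 h. AC50 was derived from concentration-response curves.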
Test [13] in a line: qHTS assay to identify small molecule inhibitors of chordoma cells - UCH-1 (AID 1259355). Note: % is set by controls: 0 for no effect and ±100 for the full control effect; nearly all actives have a fitted effect of over 55% in size. Summed up:
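A 48hr growth-inhibition format: each drug tested at 15 concentrations together with added auranofin, camptothecin, doxorubicin, rubitecan and topotecan, with cell viability quantified as CellTiter-Glo luminescence.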

Test [14] in a line: P-glycoprotein substrates identified in KB-3-1 adenocarcinoma cell line, qHTS therapeutic library screen (AID 1346986). Note: nearly all actives have a fitted effect of over 60% in size. Conditions: KB-3-1 parental cells viability, CellTiter-Glo, 72 h; at 44.5 µM (top of the series). Summed up:
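72 h cell-killing screen, 500 cells/well, CellTiter-Glo luminescence. Paired lines KB-3-1/KB-8-5-11; P-gp dependence checked by tariquidar co-treatment and HEK-293 MDR-19 versus empty-vector cells.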

Test [15] in a line: Identifying Small Molecule Inhibitors of Pancreatic Cancer Stem Cells (SN12C, Adherent) (AID 1259358).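 Note: cell survival measured after 48 h of compound exposure.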 A digest of the protocol:
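Luminescent ATP readout (CellTiter-Glo) quantifies surviving cells after a 48 h drug incubation. Normalization uses DMSO wells as no inhibition and media-only wells as full inhibition; bortezomib served as positive control.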

Test [16] is described as follows: Identifying Small Molecule Inhibitors of Pancreatic Cancer Stem Cells (SN12C, Spheroid) (AID 1259360).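 Note: 100% = DMSO-treated cells and 0% = wells without cells.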 Conditions: Potency: SN12C spheroid viability. A digest of the protocol: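 Spheroids grown 14 days in stem cell media on hydrogel-coated nonadherent plates; 2D lines seeded directly. Compounds added after 4 h attachment, 48 h at 37C, 5% CO2; CellTiter-Glo luminescence normalized to DMSO (no inhibition) and no-cell wells (full inhibition).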

Several values for one entry are separate records, joined by “and”; a condition that tells them apart may be missing. Equal values may be shown once. Records with an inconclusive call do not appear. A structure can be active in one record and inactive in another. Activity calls are given as the source filed them. Unless noted, calls come from the whole dose curve; as a rule, active = well fitted curve in the direction sought with a large enough effect; inconclusive = small, poorly fitted or top-dose-only effect, or another doubt; inactive = no such curve, though single readings can be large; an effect the other way counts as inactive or inconclusive.

Take `CCC(=O)O[C@]1(C(=O)CCl)[C@@H](C)C[C@H]2[C@@H]3CCC4=CC(=O)C=C[C@]4(C)[C@@]3(F)[C@@H](O)C[C@@]21C`: the parasite growth, % of control (lower = inhibition) in [1] came out at 8.54%. In addition, the growth, % of control in [2] came to 8.53%. The cell viability, % of control (lower = more cytotoxic) in [3] worked out at 44.1%. Further, the viability (% of control) in test [4] came to 47.1%. Further, the Potency entry in test [5], in [6], in [7], in [8], in [9] and in test [10] was “inactive” in each case. The Potency result in test [11] and in [12] was “inactive” in each case.

On to `CCn1cc(C(=O)O)c(=O)c2cc(F)c(N3CCNCC3)nc21`, for which the parasite growth, % of control (lower = inhibition) in test [1] was determined as 53.9%. In addition, in test [2], the growth, % of control was determined as 56.4%. The cell viability, % of control (lower = more cytotoxic) in test [3] came out at 194%. Also, the viability (% of control) in test [4] was 114%. Also, the Potency result in test [5], in test [6], in test [7], in test [8], in [9] and in [10] was “inactive” throughout. Besides, the Potency result in test [11] and in test [12] was “inactive” throughout.

Regarding `Cc1cc(NS(=O)(=O)c2ccc(N)cc2)no1`, the cell viability, % of control (lower = more cytotoxic) in test [3] is 56.5%. Further, the viability (% of control) in [4] came out at 82.3%. Moreover, the Potency entry in [5], in test [6], in test [7], in test [8], in [9] and in test [10] was “inactive” in each case. Further, the Potency entry in [13], in test [11] and in [12] was “inactive” each time. In test [14], the result was inactive.

The compound `CCn1cc(C(=O)O)c(=O)c2cc(F)c(N3CCN(C)CC3)cc21` returned a parasite growth, % of control (lower = inhibition) in [1] of 52.8%. The same compound showed a growth, % of control in test [2] of 370%. Moreover, in test [3], the cell viability, % of control (lower = more cytotoxic) came to 85.7%. The viability (% of control) in test [4] came to 97.9%. Moreover, the Potency result in test [5], in test [6], in test [7], in test [8], in test [9] and in test [10] was “inactive” throughout. Besides, the Potency entry in test [11] and in [12] was “inactive” in each case.

On to `Cc1c(-c2ccc(O)cc2)n(Cc2ccc(OCCN3CCCCCC3)cc2)c2ccc(O)cc12`, for which the cell viability, % of control (lower = more cytotoxic) in test [3] is 158%. The viability (% of control) in [4] was determined as 121%. The Potency entry in test [5], in test [6], in test [7], in test [8], in test [9] and in test [10] was “inactive” in each case. For the same compound, the Potency result in [15] and in test [16] was “inactive” each time.

As to `COc1ccc2cc3[n+](cc2c1OC)CCc1cc2c(cc1-3)OCO2`, the parasite growth, % of control (lower = inhibition) in test [1] is 13.4%. In test [2], this compound registered a growth, % of control of 4.47%. For the same compound, the cell viability, % of control (lower = more cytotoxic) in test [3] came to 19.2%. Besides, the viability (% of control) in test [4] was determined as 7.43%. Besides, the Potency result in [5], in [6], in test [11] and in test [12] was “inactive” in each case. Also, the Potency is 8.33 µM (active) in test [7], 5.9 µM (active) in [8], 11.8 µM (active) in test [9] and 7.43 µM (active) in test [10].

`CN1CCN(c2c(F)cc3c(=O)c(C(=O)O)cn4c3c2OCN4C)CC1` showed a parasite growth, % of control (lower = inhibition) in test [1] of 77.3%. Moreover, the growth, % of control in test [2] was determined as 73.2%. Moreover, the cell viability, % of control (lower = more cytotoxic) in test [3] came out at 170%. Besides, the viability (% of control) in test [4] worked out at 117%. The Potency result in [5], in [6], in test [7], in test [8], in [9] and in test [10] was “inactive” throughout. For the same compound, the Potency entry in [11] and in test [12] was “inactive” throughout. Also, the result in test [14] was inactive.

The compound `Nc1nc(F)nc2c1ncn2[C@@H]1O[C@H](CO)[C@@H](O)[C@@H]1O` had a parasite growth, % of control (lower = inhibition) in test [1] of 12%. Besides, the cell viability, % of control (lower = more cytotoxic) in test [3] turned out to be 9.4%. Further, in [4], the viability (% of control) amounted to 3.53%. The Potency result in test [5], in [6], in test [13] and in test [11] was “inactive” throughout. Further, the Potency is 0.59 µM (active) in test [7]; 0.372 µM (active) in test [8]; 0.469 µM (active) in test [9]; 1.32 µM (active) in test [10]; “inactive and 662 nM (active)” in test [12]. Also, the outcome in test [14] was inactive.
